This note sets out measurements from PubChem BioAssay (EPA / NIEHS).

More than one record can exist for a structure, and the calls need not agree. Calls of active or inactive are those of the source. Rule for the calls: active = hit-call score of the fitted dose curve at least 0.9, where 1 is the maximum; inactive = score below 0.9.

One may read the AC50 as the concentration at which the activity in the assay is half-maximal.

Read-out in this test: Monokine induced gamma interferon (MIG), CXCL9 (gene 4283)
In words: BSK_BE3C_MIG: BioMAP Diversity Plus: BE3C Assay for Monokine induced gamma interferon (MIG) Biomarker Activity (AID 2283035). Particulars: primary human bronchial epithelial cells; actives raise or lower the signal. As for the experimental part: BSK_BE3C is a cell-based, multiplexed-readout assay that uses bronchial epithelial cell, a human lung primary cell, with measurements taken at 24 hours after chemical dosing in a 96-well plate.BSK_BE3C_MIG is an assay component measured in the BSK_BE3C assay. It measures MIG antibody related to regulation of gene expression using ELISA technology.Data from the assay component BSK_BE3C_MIG was analyzed into 1 assay endpoint. This assay endpoint, BSK_BE3C_MIG, was analyzed with bidirectional fitting relative to DMSO as the negative control and baseline of activity. Using a type of binding reporter, gain or loss-of-signal activity can be used to understand changes in the signaling as they relate to the gene CXCL9. Furthermore, this assay endpoint can be referred to as a primary readout, because this assay has produced multiple assay endpoints where this one serves a signaling function. To generalize the intended target to other relatable targets, this assay endpoint is annotated to the cytokine intended target family, where the subfamily is chemotactic factor.
The levels of cell surface (or secreted, indicated by the prefix "s") biomarker endpoints were measured by ELISA. Overt cytotoxicity to cells in confluent adherent cultures (all systems other than the BT system) was assessed by measuring total protein levels using sulforhodamine B (SRB) staining in parallel cultures at the time of biomarker measurements, indicated as SRB endpoints. For proliferation assays for adherent cell types, individual cell types are cultured at sub-confluence and relative cell numbers quantified by SRB staining at time points optimized for each system (48 h: 3C and CASM3C systems; 72 h: BT and HDF3CGF systems; 96 h: SAg system). SRB was performed by staining cells with 0.1% SRB after fixation with 10% TCA and reading wells at 560 nm.Viability and proliferation of PBMC (T cells) was quantified by Alamar Blue reduction for the SAg and BT systems. For PBMC viability (referred to as PBMC Cytotoxicity within the assay endpoint names), cells were plated (75,000/well in a 96-well plate) and then chemical samples added for 1 h before addition of activators, SEB and TSST-1 (20 ng/mL final concentration each). Cells were incubated for 90 h. Then, Alamar Blue (20 uL/well) (Invitrogen, Cat DAL1100) was added for 6 h, and the plates were read with a fluorescence microplate reader at 546/580 nm (excitation/emission). For PBMC proliferation, cells were plated and activated as above but incubated for only 16 h prior to addition of Alamar Blue. Plates were read after 6 h.
For `CC(C)CCCC(C)(C)O`, the outcome was inactive.

For the compound `C=C(F)C(=O)OC(C(F)(F)F)C(F)(F)F`, the outcome was inactive.

Consider `c1ccc(OCCOc2ccccc2)cc1`, for which the result was inactive.

As to `CC=CC(=O)C1=C(C)C=CCC1(C)C`, the result was inactive.

Turning to `O=C(O)C(F)(F)OC(F)(F)C(F)(F)OC(F)(F)C(F)(F)C(F)(F)C(F)(F)F`, the outcome was inactive.

Turning to `CCn1cc(C(=O)O)c(=O)c2ccc(C)nc21`, the outcome was inactive.

As to `CCCCCCCC1CCCC1=O` (stereo not given), the outcome was inactive.

For `CC(=O)CCC=C(C)CCC=C(C)C`, the result was inactive.

As for `CCOC(=O)C=Cc1ccccc1`, the result was inactive.

For the compound `CC(=O)OC(C)(C)C1CC=C(C)CC1` (stereo not given), the outcome was inactive.

On to `COc1ccccc1NC(=O)CC(C)=O`, for which the result was inactive.

`CC(C)(C)c1cccc(O)c1`: the result was inactive.

Turning to `CCCO[Si](OCCC)(OCCC)OCCC`, the outcome was inactive.

Take `CC(=O)c1ccc(C)cc1`: the result was inactive.

Regarding `O=S1(=O)CC(Cl)(Cl)C(Cl)(Cl)C1`, the concentration at half-maximal activity (AC50) is 2.04 µM (active).

In the case of `C=C(C)C(=O)OCCC(F)(F)C(F)(F)C(F)(F)C(F)(F)C(F)(F)C(F)(F)C(F)(F)C(F)(F)F`, the result was inactive.

Turning to `OCCN1CCOCC1`, the outcome was inactive.

For `C=CC(=O)OCC(CO)(COC(=O)C=C)COC(=O)C=C`, the half-maximal activity concentration (AC50) is 2.03 µM (active).

For `COC(=O)c1ccc(C(=O)OC)cc1`, the result was inactive.

With `CCCCCCCCCC(=O)OCC`, the result was inactive.

On to `c1ccc(Sc2ccccc2)cc1`, for which the outcome was inactive.

Regarding `O=C1OC2(c3ccc(O)cc3Oc3cc(O)ccc32)c2ccccc21`, the outcome was inactive.

`C#C[C@]1(O)CC[C@H]2[C@@H]3CCc4cc(O)ccc4[C@H]3CC[C@@]21C`: the result was inactive.

On to `C[C@]12CC[C@@H]3c4ccc(O)cc4CC[C@H]3[C@@H]1CC[C@@H]2O`, for which the outcome was inactive.

Consider `C=C1CC/C=C(\C)CC[C@@H]2[C@@H]1CC2(C)C`, for which the outcome was inactive.

For `Nc1ccc(N)c([N+](=O)[O-])c1`, the result was inactive.

As to `NC(=O)c1c(Cl)cccc1Cl`, the outcome was inactive.

Take `CCC(=O)OCC=Cc1ccccc1`: the outcome was inactive.

Take `CC(C)Cc1ccc(C(C)C(=O)O)cc1` (stereo not given): the outcome was inactive.

For `OCC(F)(OC(F)(F)C(F)(OC(F)(F)C(F)(F)C(F)(F)F)C(F)(F)F)C(F)(F)F` (stereo not given), the outcome was inactive.

Turning to `O=C(O)C(F)(F)C(F)(F)C(F)(F)C(F)(F)C(F)(F)C(F)(F)C(F)(F)C(F)F`, the outcome was inactive.

For the compound `CCCCN(CCO)CCO`, the outcome was inactive.

As to `CC1=CC(C)C(C=O)C(C)C1` (stereo not given) (tested in a mixture with another compound), the outcome was inactive.

On to `CC1(C)[C@H](C=C(Cl)Cl)[C@H]1C(=O)OCc1cccc(Oc2ccccc2)c1`, for which the outcome was inactive.

For `C=C(C)C(N)=O`, the result was inactive.

Regarding `CC(C)(CO)CO`, the AC50 is 8.35 µM (active) and the outcome was inactive.

Take `O=S(=O)(O)C(F)(F)C(F)(F)OC(F)(F)C(F)(F)F`: the outcome was inactive.

On to `O=C(c1ccc(OCCN2CCCCC2)cc1)c1c(-c2ccc(O)cc2)sc2cc(O)ccc12`, for which the AC50 was 37.2 µM (active).

As to `c1ccc2c(c1)-c1ccc3ccc4cccc5cc-2c1c3c45`, the result was inactive.
